Hit rate of the full screen: of about 16,000 compounds, about 5,700 (36%) were called active. Inconclusive results (about 24%) are left out. The list shows a part of the results. Values without a mark were called inactive. Calls follow the shape of the dose curve; as a rule, active = well fitted curve in the direction sought with a large enough effect; inconclusive = small, poorly fitted or top-dose-only effect, or effect the other way; inactive = no such curve, though single readings can be large or run the other way.
% is scaled to controls: 0 for no effect and ±100 for the full control effect.

The target of the assay is Cytochrome P450 1A2 (Homo sapiens) (UniProt P05177). Nature of the assay: Cytochrome panel assay with activity outcomes. Conditions: recombinant CYP, pro-luciferin dealkylation, luminescence, p450-cyp1a2; series mostly up to 57.1 µM; activity, negative = inhibition: at the top concentration.
Cytochrome P450 1A2 (Homo sapiens), sequence (P05177 whole entry, looked up): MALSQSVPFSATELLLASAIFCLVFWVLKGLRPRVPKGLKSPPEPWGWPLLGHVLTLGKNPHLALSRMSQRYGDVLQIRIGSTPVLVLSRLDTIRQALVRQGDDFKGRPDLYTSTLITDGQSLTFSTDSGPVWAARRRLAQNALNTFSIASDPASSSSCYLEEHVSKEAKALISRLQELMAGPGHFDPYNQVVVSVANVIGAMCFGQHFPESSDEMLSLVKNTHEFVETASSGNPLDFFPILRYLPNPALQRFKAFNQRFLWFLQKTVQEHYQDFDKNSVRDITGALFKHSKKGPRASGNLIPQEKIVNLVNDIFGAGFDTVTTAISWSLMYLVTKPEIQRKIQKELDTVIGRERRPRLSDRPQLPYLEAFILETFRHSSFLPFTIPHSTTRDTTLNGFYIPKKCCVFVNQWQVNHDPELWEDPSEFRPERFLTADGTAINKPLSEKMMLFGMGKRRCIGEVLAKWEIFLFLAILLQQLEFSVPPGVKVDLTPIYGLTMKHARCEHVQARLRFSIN
As a reminder, the AC50 is the midpoint of the concentration-response curve, whichever way the signal moves. `COc1cccc(-c2noc(-c3cccnc3)n2)c1`: the concentration at half-maximal activity (AC50) was 2820 nM (active).
Take `Clc1ccccc1C(Nc1ncccn1)Nc1ncccn1`: the activity, negative = inhibition is -16.9% [at 11.4 µM].
Take `CCNc1ncc2nc(-c3ccc(OC)cc3)c(=O)n(-c3ccc(OC)cc3)c2n1`: the “activity, negative = inhibition” value is -17.8%.
As for `Cc1cnc2cc(Cl)ccc2c1SCC(=O)O`, the activity, negative = inhibition was -2.26% [at 2.29 µM].
With `CN[C@@H](c1ccncc1)[C@@H](NC)c1ccncc1`, the activity, negative = inhibition is -13.3% [at 11.4 µM].
Same read-out and setting: then `COc1ccc(NC(=O)N2CC3(CCN(S(=O)(=O)c4ccccc4)CC3)C2)cc1`, with -22.4%.
As to `COC(=O)[C@@H]1CC[C@H](C)[C@@H](c2ccc(C)cc2)N1C(=O)c1ccc(/C=N\OC[C@@H](O)COCc2ccco2)cc1`, the activity, negative = inhibition was -1.66% [at 11.4 µM].
On to `CO[C@@H]1COC(=O)[C@H](C)NC(=O)[C@@H](C)COC(=O)CCC[C@H]1C`, for which the activity, negative = inhibition was -10.3% [at 11.4 µM].
For `COC(=O)C(C)Sc1nc2c(cnn2-c2ccc(C)cc2)c(=O)[nH]1` (configuration not stated), the half-maximal activity concentration (AC50) is 2510 nM (active).
`COc1ccc(N2CCN(S(=O)(=O)c3ccc4c(c3)CCCC4)CC2)c([N+](=O)[O-])c1`: the “activity, negative = inhibition” value was -18.7%.
Consider `c1ccc(CNc2ncncc2-c2cccnc2)cc1`, for which the AC50 was 2510 nM (active).
For the compound `COc1ccccc1/C=C/C(=O)c1ccc(Cl)cc1`, the half-maximal activity concentration (AC50) is 3550 nM (active).
With `COc1ccc(O[C@H]2C=C[C@@H](c3ccccc3)O[C@H]2COC(=O)CC/C(C)=N\O[C@@H](C)CN2CCCc3nc(C)c(C)cc32)cc1`, the activity, negative = inhibition is 2.58% [at 11.4 µM].
On the same count and under the same terms, to `O=C(O)[C@@H]1CS[C@@]2(CCCN(Cc3ccccc3)C2)N1` belongs -12% [at 2.29 µM].
Regarding `CC(=O)Nc1cccc(N2C(=O)CCC2=O)c1`, the “activity, negative = inhibition” value was 1.31%.
`NNC(=O)CCc1ccc2ccc3ccccc3c2c1`: the concentration at half-maximal activity (AC50) was 31.6 nM (active).
With `COc1ccc(CC(=O)Nc2ccc(-c3nnc(-c4ccccc4)o3)cc2)cc1`, the “activity, negative = inhibition” value was -1.05%.
Still for that read-out and setting: to `COc1cccc([C@@H]2Oc3ccc(OC)cc3/C(=N/O[C@@H](C)c3cc(-c4c(C)cc(C)cc4C)no3)[C@@H]2O)c1` belongs -10.9% [at 11.4 µM].
On to `Cc1nc2c(ccc3nc(NC(=O)c4ccc5c(c4)OCCO5)sc32)s1`, for which the concentration at half-maximal activity (AC50) was 3160 nM (active).
Take `CCn1c(SCc2ccc(C(=O)Nc3nccs3)cc2)nnc1-c1ccc(NC(C)=O)cc1`: the AC50 is 12600 nM (active).
Take `OC1(c2ccc(OC(F)F)cc2)CSC(=Nc2cccnc2)N1C1CC1` (configuration not stated): the AC50 is 1120 nM (active).
`Cc1c(Cl)cccc1Nc1ccccc1C(=O)O`: the AC50 was 3160 nM (active).
On to `CC(=O)Nc1c(S(=O)(=O)c2ccccc2)c2nc3ccccc3nc2n1Cc1ccccc1`, for which the “activity, negative = inhibition” value was -16%.
With `COc1cc([C@H](O)C(=O)O)ccc1O`, the “activity, negative = inhibition” value was -11.9%.
Same read-out and setting: then `COc1ccc(CN[C@H](C)C(=O)O)cc1`, with -2.04% [at 11.4 µM].
As for `Clc1ccc(COC(Cn2ccnc2)c2ccc(Cl)cc2Cl)c(Cl)c1` (configuration not stated), the concentration at half-maximal activity (AC50) is 1260 nM (active).
Take `COc1cccc(NC(=O)c2oc3ccccc3c2NC(C)=O)c1`: the half-maximal activity concentration (AC50) is 2510 nM (active).
Turning to `CCCOc1ccc(C(=O)CCNc2ccc(C)c(Cl)c2)cc1`, the AC50 is 891 nM (active).
With `COc1cccc(-c2nc(NCCNC(C)=O)c3ccccc3n2)c1`, the AC50 was 2510 nM (active).
As to `c1ccc2sc(NC3=NCN(C4CCCCCC4)CN3)nc2c1`, the “activity, negative = inhibition” value is -20.1%.
Turning to `O=C(NCCCn1ccnc1)c1ccc(Br)c(S(=O)(=O)N2CCOCC2)c1`, the AC50 was 1780 nM (active).
On to `CCC(=O)Nc1ccc(C(=O)NNC(=O)c2cccs2)cc1`, for which the “activity, negative = inhibition” value was 13.6%.
The same measure, in the same setting: to `CC(C)Cc1nnc(NC(=O)c2ccc([N+](=O)[O-])cc2)s1` belongs -16.6%; to `CCSc1nc2sc3c(c2c(=O)[nH]1)CC(C)(CC)OC3` (configuration not stated), -26.5%.
Turning to `COCCNc1nc(-c2ccccc2OC)nc2ccccc12`, the concentration at half-maximal activity (AC50) was 794 nM (active).
Turning to `Cc1nc2cnc(N3CCNCC3)nc2n(Cc2ccc(F)cc2)c1=O`, the AC50 was 12600 nM (active).
Take `C(=C1/CCCC2=C1Nc1ncnn1C2c1ccccc1)/c1ccccc1` (configuration not stated): the concentration at half-maximal activity (AC50) is 10000 nM (active).
Turning to `CCN(CC)CCNC(=O)c1ccc(NC(C)=O)cc1`, the “activity, negative = inhibition” value was -7.76%.
On the same count and under the same terms, to `O=C(c1csnn1)N1CCC2(CCCN(c3ccccc3)C2)CC1` belongs -20.2%.
As for `Cc1ccc(S(=O)(=O)N2CCC(C(=O)NCCCOC(C)C)CC2)cc1`, the “activity, negative = inhibition” value was -2.51%.
On the same count and under the same terms, then `O=C(c1cccc(F)c1)N1CCC2(CC1)CN(c1ccc(-c3ccccc3)cc1)C2`, with 0.226%.
Regarding `COc1ccc(NC(=O)N2CC[C@@]3(CCCN(C(=O)c4csnn4)C3)C2)cc1`, the “activity, negative = inhibition” value is -8.96%.
With `COc1ccccc1N1CCN(CCCCNC(=O)c2ccc3ccccc3c2)CC1`, the activity, negative = inhibition is -12.9% [at 25.6 µM].
Take `COC(=O)[C@@H]1CC[C@H](C)[C@@H](c2ccc(C)cc2)N1C(=O)c1ccc(/C=N\O[C@@H](C)CN2CCCc3nc(C)c(C)cc32)cc1`: the activity, negative = inhibition was -8.09% [at 11.4 µM].
`Fc1cccc(NC(=S)NCCCN2CCOCC2)c1`: the “activity, negative = inhibition” value is -12.7%.
On to `CCCn1c(C)nc2c(c1=O)c1nc3ccccc3nc1n2CCC1=CCCCC1`, for which the AC50 is 25100 nM (active).
On to `O=c1ccnc(SCc2ccc(Cl)cc2)[nH]1`, for which the activity, negative = inhibition was -17.6% [at 11.4 µM].
